The source of these data is PubChem BioAssay (NCATS).

Inconclusive results are not listed. Active and inactive are the calls of the source. Unless noted, the call rests on the fitted dose curve; in most records, active means well fitted curve in the direction sought with a large enough effect; inconclusive means small, poorly fitted or top-dose-only effect, or another doubt; inactive means no such curve, though single readings can be large; an effect the other way counts as inactive or inconclusive.

The nature of assay [1]: qHTS Validation Assay to Find Inhibitors of Chronic Active B-Cell Receptor Signaling (AID 485345; active means well fitted curve in the direction sought with a large enough effect in the main read-out, with a control signal flat, not every such curve was filed as active). Put shortly:
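TMD8 ABC-DLBCL cells stably carrying doxycycline-inducible IkappaBalpha–green luciferase fusion plus unfused red luciferase; compounds 46 uM to 3 nM, 4 h at 37C with doxycycline. Corrected green/red luminescence ratio normalized to 10 uM MG-132 and basal cell wells; curves fitted.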

Assay [2] addresses Beta-2 adrenergic receptor (Homo sapiens) (UniProt P07550). Nature of the assay: qHTS validation assay of beta-arrestin-biased ligands of beta2-adrenergic receptor (AID 485366). The procedure, abridged:
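Agonism was measured as beta-arrestin recruitment to recombinant beta2-AR, releasing tTA to drive luciferase. Cells were exposed for 18 hr at 37 degrees C to a series up to 46 microM. %Activity from corrected luminescence gave concentration-response curves.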
(In general: qHTS replaces the single test concentration by a dilution series.)

The target of assay [3] is ATP-dependent 6-phosphofructokinase (Trypanosoma brucei brucei) (UniProt O15648). The assay can be described thus: qHTS Validation Assay to Find Inhibitors of T. brucei phosphofructokinase (AID 485368). Further: potency means the concentration at half of the fitted maximal effect. The procedure, abridged: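 ADP-Glo luminescence, two-step: residual ATP depleted, then ADP converted to ATP for luciferase. Enzyme 1.25 nM, F6P 0.5 mM, ATP 0.1 mM, pH 8.0 TEA buffer, 45 min RT. Curves fitted and classed by quality and efficacy.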

Assay [4] has as its target Thioredoxin reductase 1, cytoplasmic (Rattus norvegicus) (UniProt O89049). The assay can be described thus: qHTS Assay for Substrates of Mammalian Selenoprotein Thioredoxin Reductase 1 (TrxR1) (AID 488772).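 Further: series mostly up to about 57 µM; a drop in NADPH fluorescence below the no-compound background marks a TrxR1 substrate.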 The procedure, abridged:
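In this dual-purpose format, potential substrates are identified from the first fluorescence read after selenite addition, not from the 8-minute delta. Rat enzyme is preincubated with NADPH and then with compound at ~22 deg C.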

The target is the same in assay [5]. The assay can be described thus: qHTS Assay for Inhibitors of Mammalian Selenoprotein Thioredoxin Reductase 1 (TrxR1) (AID 488773). Further: nearly all actives have a fitted effect of over 40% in size. Further: potency means the concentration at half of the fitted maximal effect. The conditions noted are these: Potency: inhibition. The procedure, abridged: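 Inhibition is scored from the loss of NADPH fluorescence between first and last reads of an 8-min kinetic run. Selenite (400 uM) was the substrate, added after 15 min compound preincubation at room temperature.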

For assay [6], the target named is Flap endonuclease 1 (Homo sapiens) (UniProt P39748). The assay can be described thus: qHTS Validation Assay for the Inhibitors of Human Flap endonuclease 1 (FEN1) (AID 488816). Put shortly: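 Enzyme reagent 10 nM; cpds pinned; 15 min RT preinc.; substrate 50 nM final; reads t=0 and 15 min; no-enzyme buffer wells as neg. control; normalized data, 4-parameter Hill fit.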

Assay [7] addresses M-phase phosphoprotein 8 (Homo sapiens) (UniProt Q99549). The assay can be described thus: qHTS Validation Assay for Inhibitors for MPP8 Chromodomain Interactions with Methylated Histone Tails (AID 488949). Further: top concentration of the series differs between compounds; nearly all actives have a fitted effect of over 55% in size. The procedure, abridged: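 MPP8 (50 nM) was pre-bound to 50 nM biotinylated H3(1-18)K9me3 peptide in PBS pH 7.4 with 0.01% Tween-20. Compounds were then added for 30 min at room temperature, and complex disruption was read by AlphaScreen with streptavidin donor and nickel-chelate acceptor beads.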

For assay [8], the target named is Methanococcus maripaludis chaperonin (MmCpn) (UniProt Q6LX38). Nature of the assay: High-Throughput Screening for Modulators of Cytosolic Chaperonin Activity: MmCpn Primary Screen (AID 488978). Further: potency means the concentration at half of the fitted maximal effect. Put shortly: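 MmCpn at 50 nM final was preincubated 5 min at RT with compound. ATP was then added at 30 uM final for 10 min at 37 C. ADP formed was detected by Transcreener HTRF (665/590 nm).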

Assay [9] is described as follows: Quantitative high throughput screen for delayed death inhibitors of the malarial parasite plastid, 96 hour incubation (AID 488745).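 Further: luciferase-expressing P. falciparum in erythrocytes at 2% hematocrit and 0.1% parasitemia; series mostly up to about 29 µM; nearly all actives have a fitted effect of over 70% in size.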 The procedure, abridged: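 Readout is firefly luciferase luminescence from an integrated reporter in P. falciparum; lower signal marks inhibited growth. Cultures at 2% hematocrit and 0.1% parasitemia were treated with compound across two generations (96 h, 37 C, 5% CO2).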

Assay [10] in a line: Quantitative high throughput screen for delayed death inhibitors of the malarial parasite plastid, 48 hour incubation (AID 488752). Further: nearly all actives have a fitted effect of over 65% in size. Further: potency means the concentration at half of the fitted maximal effect. The procedure, abridged:
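First, compound was pinned into RPMI 1640 medium containing 0.5% Albumax. Next, reporter-parasite-infected erythrocytes were added to 2% hematocrit and 0.1% parasitemia. After 48 h at 37 C under 5% CO2, luciferase detection reagent was added and luminescence read.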

Methanococcus maripaludis chaperonin (MmCpn), sequence (Q6LX38 1-543): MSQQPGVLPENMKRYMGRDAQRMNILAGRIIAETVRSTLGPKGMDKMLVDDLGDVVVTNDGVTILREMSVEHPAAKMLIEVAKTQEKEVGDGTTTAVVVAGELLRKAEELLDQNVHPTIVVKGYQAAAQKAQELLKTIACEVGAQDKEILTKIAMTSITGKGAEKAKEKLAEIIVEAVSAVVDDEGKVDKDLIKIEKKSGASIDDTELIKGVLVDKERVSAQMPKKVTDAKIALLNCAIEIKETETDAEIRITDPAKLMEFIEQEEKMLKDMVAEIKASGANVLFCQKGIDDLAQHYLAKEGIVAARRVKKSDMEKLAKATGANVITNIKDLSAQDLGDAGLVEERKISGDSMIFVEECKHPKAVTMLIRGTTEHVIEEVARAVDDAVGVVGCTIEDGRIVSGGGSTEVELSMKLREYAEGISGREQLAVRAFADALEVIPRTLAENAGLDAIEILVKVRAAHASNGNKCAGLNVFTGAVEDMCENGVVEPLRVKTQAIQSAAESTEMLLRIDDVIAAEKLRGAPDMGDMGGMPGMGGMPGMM
M-phase phosphoprotein 8 (Homo sapiens), sequence (Q99549 whole entry, looked up): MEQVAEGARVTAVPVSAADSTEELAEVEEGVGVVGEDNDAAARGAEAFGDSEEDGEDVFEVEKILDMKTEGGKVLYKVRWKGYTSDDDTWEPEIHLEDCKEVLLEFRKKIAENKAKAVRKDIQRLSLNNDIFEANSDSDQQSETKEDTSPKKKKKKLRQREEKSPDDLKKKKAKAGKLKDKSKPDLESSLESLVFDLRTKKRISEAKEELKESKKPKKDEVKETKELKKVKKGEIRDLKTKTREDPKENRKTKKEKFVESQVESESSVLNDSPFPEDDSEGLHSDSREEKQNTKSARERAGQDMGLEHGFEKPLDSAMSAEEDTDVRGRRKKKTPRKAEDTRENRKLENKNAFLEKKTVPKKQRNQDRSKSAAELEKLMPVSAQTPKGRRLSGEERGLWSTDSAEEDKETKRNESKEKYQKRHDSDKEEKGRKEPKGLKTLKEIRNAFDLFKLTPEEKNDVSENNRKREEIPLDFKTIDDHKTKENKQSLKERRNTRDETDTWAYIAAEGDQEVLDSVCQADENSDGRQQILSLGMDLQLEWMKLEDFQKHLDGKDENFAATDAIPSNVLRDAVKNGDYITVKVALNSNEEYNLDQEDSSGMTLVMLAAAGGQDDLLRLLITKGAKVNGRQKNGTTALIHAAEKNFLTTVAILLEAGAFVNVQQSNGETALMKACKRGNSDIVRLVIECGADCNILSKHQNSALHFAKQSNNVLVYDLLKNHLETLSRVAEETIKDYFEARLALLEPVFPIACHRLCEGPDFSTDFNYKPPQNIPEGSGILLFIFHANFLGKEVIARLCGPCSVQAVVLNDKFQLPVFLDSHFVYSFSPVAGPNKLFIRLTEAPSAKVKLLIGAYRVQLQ
Flap endonuclease 1 (Homo sapiens), sequence (P39748 whole entry, looked up): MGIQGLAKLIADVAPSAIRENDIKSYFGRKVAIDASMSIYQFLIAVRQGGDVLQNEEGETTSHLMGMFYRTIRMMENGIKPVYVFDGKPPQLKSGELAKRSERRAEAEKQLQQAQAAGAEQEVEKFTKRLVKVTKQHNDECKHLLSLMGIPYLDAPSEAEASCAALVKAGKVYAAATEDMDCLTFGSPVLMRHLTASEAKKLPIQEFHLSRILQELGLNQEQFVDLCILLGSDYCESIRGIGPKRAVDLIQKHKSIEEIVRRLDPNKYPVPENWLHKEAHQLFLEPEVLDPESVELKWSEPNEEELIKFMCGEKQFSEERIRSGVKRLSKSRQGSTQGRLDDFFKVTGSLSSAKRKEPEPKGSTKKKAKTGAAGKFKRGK
Beta-2 adrenergic receptor (Homo sapiens), sequence (P07550 whole entry, looked up): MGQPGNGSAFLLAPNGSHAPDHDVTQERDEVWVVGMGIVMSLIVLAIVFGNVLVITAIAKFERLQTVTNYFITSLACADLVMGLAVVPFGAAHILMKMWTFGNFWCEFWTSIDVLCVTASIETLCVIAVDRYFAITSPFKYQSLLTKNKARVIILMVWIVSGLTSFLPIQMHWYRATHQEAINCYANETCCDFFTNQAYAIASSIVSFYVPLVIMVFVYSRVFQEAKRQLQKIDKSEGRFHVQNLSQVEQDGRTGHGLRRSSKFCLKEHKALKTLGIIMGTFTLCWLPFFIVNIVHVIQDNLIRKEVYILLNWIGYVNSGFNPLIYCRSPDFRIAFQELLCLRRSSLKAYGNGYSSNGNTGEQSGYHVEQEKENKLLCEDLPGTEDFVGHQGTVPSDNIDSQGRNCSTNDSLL
ATP-dependent 6-phosphofructokinase (Trypanosoma brucei brucei), sequence (O15648 whole entry, looked up): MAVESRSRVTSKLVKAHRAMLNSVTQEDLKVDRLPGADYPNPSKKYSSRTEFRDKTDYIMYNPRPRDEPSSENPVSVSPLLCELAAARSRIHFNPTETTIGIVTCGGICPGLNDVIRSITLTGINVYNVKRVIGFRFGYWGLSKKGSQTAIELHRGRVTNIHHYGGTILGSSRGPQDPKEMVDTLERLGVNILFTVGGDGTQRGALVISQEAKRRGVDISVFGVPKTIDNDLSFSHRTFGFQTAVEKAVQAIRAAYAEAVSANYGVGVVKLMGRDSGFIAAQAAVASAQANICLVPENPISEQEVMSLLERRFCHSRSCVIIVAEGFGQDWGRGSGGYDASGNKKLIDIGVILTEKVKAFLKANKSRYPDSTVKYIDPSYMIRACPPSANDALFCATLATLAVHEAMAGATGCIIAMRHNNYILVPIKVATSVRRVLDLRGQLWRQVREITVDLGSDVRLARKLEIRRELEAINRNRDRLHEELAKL
Thioredoxin reductase 1, cytoplasmic (Rattus norvegicus), sequence (O89049 whole entry, looked up): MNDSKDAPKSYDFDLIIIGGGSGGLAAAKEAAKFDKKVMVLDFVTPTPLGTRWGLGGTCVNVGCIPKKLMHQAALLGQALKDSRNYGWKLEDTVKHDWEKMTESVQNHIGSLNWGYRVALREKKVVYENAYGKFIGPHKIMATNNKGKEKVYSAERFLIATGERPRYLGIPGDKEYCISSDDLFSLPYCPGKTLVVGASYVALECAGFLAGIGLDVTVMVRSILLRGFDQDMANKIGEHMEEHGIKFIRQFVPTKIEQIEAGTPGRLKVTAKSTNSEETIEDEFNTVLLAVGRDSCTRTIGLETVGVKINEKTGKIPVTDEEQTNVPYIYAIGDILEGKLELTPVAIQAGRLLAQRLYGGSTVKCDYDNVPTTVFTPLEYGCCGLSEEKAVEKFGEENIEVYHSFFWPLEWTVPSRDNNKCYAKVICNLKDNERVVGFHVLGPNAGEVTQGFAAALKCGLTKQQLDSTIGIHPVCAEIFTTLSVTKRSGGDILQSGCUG

For `CC(C)(C)[C@]1(O)CCN2C[C@H]3c4ccccc4CCc4cccc(c43)[C@@H]2C1`, the molecule was classed as inactive in assay [1], in assay [2] and in [4]. In addition, the Potency entry in assay [3], in assay [5], in assay [6], in assay [7] and in assay [8] was “inactive” each time.
Take `C=Cc1c(C)c2cc3[nH]c(cc4nc(cc5nc(cc1[nH]2)C(C)=C5CCC(=O)O)C(CCC(=O)O)=C4C)c(C)c3C=C`: the molecule was classed as inactive in assay [1], in [2] and in [4]. In addition, the Potency in assay [3] is 19 µM (active); in [5], 13.4 µM (active); in [8], 31.6 µM (active). The Potency result in assay [9], in assay [10], in [6] and in assay [7] was “inactive” throughout.
As to `CC1=C(CC(=O)O)c2cc(F)ccc2/C1=C\c1ccc(S(C)(=O)=O)cc1`, the molecule was called inactive in [1], in assay [2] and in [4]. Further, the Potency result in assay [3], in [10], in assay [5], in assay [6], in [7] and in [8] was “inactive” throughout.
Regarding `CNCCCC1c2ccccc2C=Cc2ccccc21`, the outcome in assay [1], in [2] and in assay [4] was inactive. In addition, the Potency entry in [9], in assay [5] and in [7] was “inactive” in each case. In addition, the Potency in assay [10] was 14.7 µM (active).
As for `CN(C)CC[C@@H](c1ccc(Cl)cc1)c1ccccn1`, the call in assay [1], in assay [2] and in [4] was inactive. For the same molecule, the Potency entry in assay [9], in assay [10], in [5], in [6], in assay [7] and in assay [8] was “inactive” in each case.
`CN(C)CCCN1c2ccccc2CCc2ccccc21`: the call in [1] and in assay [2] was inactive. Besides, the Potency result in [9] and in assay [8] was “inactive” throughout.
As for `CC(CN(C)C)CN1c2ccccc2CCc2ccccc21` (centres undefined), the call in [1], in assay [2] and in assay [4] was inactive. The Potency result in assay [3], in assay [5], in assay [6], in assay [7] and in assay [8] was “inactive” throughout.
In the case of `NC1CCN(c2cccc(Cl)n2)CC1`, the result in [1], in [2] and in assay [4] was inactive. For the same molecule, the Potency entry in assay [3], in [9], in assay [10], in assay [5], in [6] and in [7] was “inactive” in each case. Further, the Potency result in assay [8] is “inactive”.
With `CNC(=O)Oc1ccc2c(c1)[C@]1(C)CCN(C)[C@@H]1N2C`, the molecule was classed as inactive in assay [1], in assay [2] and in assay [4]. For the same molecule, the Potency result in [9], in assay [10], in assay [5], in assay [6] and in assay [8] was “inactive” each time.
For `CC(C)(C(=O)O)c1ccc(C(O)CCCN2CCC(C(O)(c3ccccc3)c3ccccc3)CC2)cc1` (centres undefined), the molecule was called inactive in [1], in [2] and in [4]. For the same molecule, the Potency result in assay [9], in assay [10], in assay [5], in [6], in assay [7] and in [8] was “inactive” in each case.
In the case of `CC(=O)OCC(=O)[C@@]1(O)CC[C@H]2[C@@H]3CCC4=CC(=O)CC[C@]4(C)[C@H]3C(=O)C[C@@]21C`, the outcome in assay [1], in assay [2] and in [4] was inactive. Further, the Potency entry in assay [3], in assay [9], in [10], in assay [5], in assay [6] and in assay [7] was “inactive” in each case. Moreover, the Potency result in [8] is “inactive”.
Take `C#CCN(C)Cc1ccccc1`: the call in assay [1], in assay [2] and in assay [4] was inactive. In addition, the Potency entry in assay [9], in assay [10], in assay [5], in assay [6], in assay [7] and in [8] was “inactive” in each case.
On to `CCN(CC)CCNC(=O)c1cc(Cl)c(N)cc1OC`, for which the result in assay [1], in [2] and in assay [4] was inactive. Besides, the Potency result in assay [3], in assay [9], in assay [10], in [5], in assay [6] and in [7] was “inactive” each time. Also, the Potency entry in assay [8] was “inactive”.
As for `COc1ccc(Cl)cc1C(=O)NCCc1ccc(S(=O)(=O)NC(=O)NC2CCCCC2)cc1`, the outcome in [1], in [2] and in assay [4] was inactive. Besides, the Potency result in assay [9], in assay [10], in assay [5], in assay [6], in assay [7] and in assay [8] was “inactive” throughout.
As for `NC(N)=NCCC[C@H](N)C(=O)O`, the molecule was classed as inactive in [1], in assay [2] and in [4]. Also, the Potency result in assay [9], in assay [10], in assay [5], in assay [7] and in [8] was “inactive” in each case.
For `Nc1cc(=O)[nH]c(N)n1`, the call in assay [1], in [2] and in assay [4] was inactive. Further, the Potency entry in assay [9], in [10], in assay [5], in [6], in assay [7] and in assay [8] was “inactive” each time.
For `C[C@](N)(Cc1ccc(O)cc1)C(=O)O`, the molecule was called inactive in assay [1], in assay [2] and in assay [4]. Further, the Potency result in assay [3], in assay [10], in assay [5], in [6], in assay [7] and in assay [8] was “inactive” in each case.
`CCN(CC)CCOC(=O)C1(C2CCCCC2)CCCCC1`: the call in assay [1], in [2] and in assay [4] was inactive. Also, the Potency entry in assay [3], in assay [9], in [10], in assay [5], in assay [6] and in [7] was “inactive” throughout. In assay [8], the Potency entry was “inactive”.
With `NC(=O)c1ncn([C@@H]2O[C@H](CO)[C@@H](O)[C@H]2O)n1`, the result in assay [1], in assay [2] and in assay [4] was inactive. Further, the Potency entry in [3], in [10], in assay [5], in assay [7] and in assay [8] was “inactive” throughout.
With `CC(C)C(=O)c1c(C(C)C)nn2ccccc12`, the result in [1], in assay [2] and in assay [4] was inactive. For the same molecule, the Potency entry in [3], in assay [9], in assay [10], in assay [5], in [6] and in assay [7] was “inactive” in each case. In addition, the Potency result in assay [8] is “inactive”.
Consider `CN(C)CCOC(C)(c1ccccc1)c1ccccn1` (centres undefined), for which the result in assay [1], in assay [2] and in assay [4] was inactive. The Potency result in [3], in [9], in [10], in [5], in [6] and in [7] was “inactive” each time. Further, the Potency entry in assay [8] is “inactive”.
